Assay results: paper PMC11006913
Changes are numbered by the printed parent chain.

What was measured:
Assay in all cases: PBM; 200 nM protein, PBS
Conditions in all cases: dsDNA, one strand shown
SIX6 [1] = target: T1, SIX6 (Homo sapiens, UniProt O95475 114-200, L167I)
T1 sequence: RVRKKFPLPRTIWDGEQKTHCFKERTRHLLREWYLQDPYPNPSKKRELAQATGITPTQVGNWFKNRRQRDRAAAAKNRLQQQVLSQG

SIX6 [2] = target: T2, SIX6 (Homo sapiens, UniProt O95475 114-200, L143V)
T2 sequence: T1 sequence with L30V, I54L

SIX6 [3] = target: T3, SIX6 (Homo sapiens, UniProt O95475 114-200, H141N)
T3 sequence: T1 sequence with H28N, I54L

SIX6 [4] = target: T4, SIX6 (Homo sapiens, UniProt O95475 114-200, T165P)
T4 sequence: T1 sequence with T52P, I54L

SIX6 [5] = target: T5, SIX6 (Homo sapiens, UniProt O95475 114-200, L167M)
T5 sequence: T1 sequence with I54M

SIX6 [6] = target: T6, SIX6 (Homo sapiens, UniProt O95475 114-200, L143M)
T6 sequence: T1 sequence with L30M, I54L

SIX6 [7] = target: T7, SIX6 (Homo sapiens, UniProt O95475 114-200, L143I)
T7 sequence: T1 sequence with L30I, I54L

SIX6 [8] = target: T8, SIX6 (Homo sapiens, UniProt O95475 114-200, T165G)
T8 sequence: T1 sequence with T52G, I54L

SIX6 [9] = target: T9, SIX6 (Homo sapiens, UniProt O95475 114-200, T139Q)
T9 sequence: T1 sequence with T26Q, I54L

SIX6 [10] = target: T10, SIX6 (Homo sapiens, UniProt O95475 114-200, T165A)
T10 sequence: T1 sequence with T52A, I54L

SIX6 [11] = target: T11, SIX6 (Homo sapiens, UniProt O95475 114-200, L167V)
T11 sequence: T1 sequence with I54V

SIX6 [12] = target: T12, SIX6 (Homo sapiens, UniProt O95475 114-200)
T12 sequence: T1 sequence with I54L

SIX6 [13] = target: T13, SIX6 (Homo sapiens, UniProt O95475 114-200, T165I)
T13 sequence: T1 sequence with T52I, I54L

CCGGCGCC
binding signal (SIX6 [1]): 8.8 upbm affinity estimate (log intensity, higher = more binding, comparable within an allelic series)
binding signal (SIX6 [2]): 8.98 upbm affinity estimate (log intensity, higher = more binding, comparable within an allelic series)
binding signal (SIX6 [3]): 8.96 upbm affinity estimate (log intensity, higher = more binding, comparable within an allelic series)
binding signal (SIX6 [4]): 9.05 upbm affinity estimate (log intensity, higher = more binding, comparable within an allelic series)
binding signal (SIX6 [5]): 9 upbm affinity estimate (log intensity, higher = more binding, comparable within an allelic series)
binding signal (SIX6 [6]): 8.85 upbm affinity estimate (log intensity, higher = more binding, comparable within an allelic series)
binding signal (SIX6 [7]): 9.03 upbm affinity estimate (log intensity, higher = more binding, comparable within an allelic series)
binding signal (SIX6 [8]): 8.96 upbm affinity estimate (log intensity, higher = more binding, comparable within an allelic series)
binding signal (SIX6 [9]): 8.96 upbm affinity estimate (log intensity, higher = more binding, comparable within an allelic series)
binding signal (SIX6 [10]): 8.98 upbm affinity estimate (log intensity, higher = more binding, comparable within an allelic series)
binding signal (SIX6 [11]): 8.96 upbm affinity estimate (log intensity, higher = more binding, comparable within an allelic series)
binding signal (SIX6 [12]): 9.02 upbm affinity estimate (log intensity, higher = more binding, comparable within an allelic series)
binding signal (SIX6 [13]): 8.9 upbm affinity estimate (log intensity, higher = more binding, comparable within an allelic series)

AGGGTATC
binding signal (SIX6 [1]): 11.2 upbm affinity estimate (log intensity, higher = more binding, comparable within an allelic series)
binding signal (SIX6 [2]): 10.2 upbm affinity estimate (log intensity, higher = more binding, comparable within an allelic series)
binding signal (SIX6 [3]): 11.2 upbm affinity estimate (log intensity, higher = more binding, comparable within an allelic series)
binding signal (SIX6 [4]): 9.36 upbm affinity estimate (log intensity, higher = more binding, comparable within an allelic series)
binding signal (SIX6 [5]): 10.7 upbm affinity estimate (log intensity, higher = more binding, comparable within an allelic series)
binding signal (SIX6 [6]): 11 upbm affinity estimate (log intensity, higher = more binding, comparable within an allelic series)
binding signal (SIX6 [7]): 10.4 upbm affinity estimate (log intensity, higher = more binding, comparable within an allelic series)
binding signal (SIX6 [8]): 11.4 upbm affinity estimate (log intensity, higher = more binding, comparable within an allelic series)
binding signal (SIX6 [9]): 11.4 upbm affinity estimate (log intensity, higher = more binding, comparable within an allelic series)
binding signal (SIX6 [10]): 11.1 upbm affinity estimate (log intensity, higher = more binding, comparable within an allelic series)
binding signal (SIX6 [11]): 10.9 upbm affinity estimate (log intensity, higher = more binding, comparable within an allelic series)
binding signal (SIX6 [12]): 11.1 upbm affinity estimate (log intensity, higher = more binding, comparable within an allelic series)
binding signal (SIX6 [13]): 11 upbm affinity estimate (log intensity, higher = more binding, comparable within an allelic series)

CGCAACCG
binding signal (SIX6 [1]): 9.24 upbm affinity estimate (log intensity, higher = more binding, comparable within an allelic series)
binding signal (SIX6 [2]): 9.05 upbm affinity estimate (log intensity, higher = more binding, comparable within an allelic series)
binding signal (SIX6 [3]): 9.23 upbm affinity estimate (log intensity, higher = more binding, comparable within an allelic series)
binding signal (SIX6 [4]): 9.03 upbm affinity estimate (log intensity, higher = more binding, comparable within an allelic series)
binding signal (SIX6 [5]): 9.16 upbm affinity estimate (log intensity, higher = more binding, comparable within an allelic series)
binding signal (SIX6 [6]): 9.07 upbm affinity estimate (log intensity, higher = more binding, comparable within an allelic series)
binding signal (SIX6 [7]): 9.2 upbm affinity estimate (log intensity, higher = more binding, comparable within an allelic series)
binding signal (SIX6 [8]): 9.18 upbm affinity estimate (log intensity, higher = more binding, comparable within an allelic series)
binding signal (SIX6 [9]): 9.31 upbm affinity estimate (log intensity, higher = more binding, comparable within an allelic series)
binding signal (SIX6 [10]): 9.14 upbm affinity estimate (log intensity, higher = more binding, comparable within an allelic series)
binding signal (SIX6 [11]): 9.12 upbm affinity estimate (log intensity, higher = more binding, comparable within an allelic series)
binding signal (SIX6 [12]): 9.2 upbm affinity estimate (log intensity, higher = more binding, comparable within an allelic series)
binding signal (SIX6 [13]): 9.15 upbm affinity estimate (log intensity, higher = more binding, comparable within an allelic series)

CGCGGCCA
binding signal (SIX6 [1]): 8.81 upbm affinity estimate (log intensity, higher = more binding, comparable within an allelic series)
binding signal (SIX6 [2]): 8.96 upbm affinity estimate (log intensity, higher = more binding, comparable within an allelic series)
binding signal (SIX6 [3]): 8.88 upbm affinity estimate (log intensity, higher = more binding, comparable within an allelic series)
binding signal (SIX6 [4]): 8.99 upbm affinity estimate (log intensity, higher = more binding, comparable within an allelic series)
binding signal (SIX6 [5]): 8.82 upbm affinity estimate (log intensity, higher = more binding, comparable within an allelic series)
binding signal (SIX6 [6]): 8.81 upbm affinity estimate (log intensity, higher = more binding, comparable within an allelic series)
binding signal (SIX6 [7]): 8.93 upbm affinity estimate (log intensity, higher = more binding, comparable within an allelic series)
binding signal (SIX6 [8]): 8.87 upbm affinity estimate (log intensity, higher = more binding, comparable within an allelic series)
binding signal (SIX6 [9]): 8.91 upbm affinity estimate (log intensity, higher = more binding, comparable within an allelic series)
binding signal (SIX6 [10]): 8.86 upbm affinity estimate (log intensity, higher = more binding, comparable within an allelic series)
binding signal (SIX6 [11]): 8.96 upbm affinity estimate (log intensity, higher = more binding, comparable within an allelic series)
binding signal (SIX6 [12]): 8.84 upbm affinity estimate (log intensity, higher = more binding, comparable within an allelic series)
binding signal (SIX6 [13]): 8.87 upbm affinity estimate (log intensity, higher = more binding, comparable within an allelic series)

ACGATATC
binding signal (SIX6 [1]): 11.1 upbm affinity estimate (log intensity, higher = more binding, comparable within an allelic series)
binding signal (SIX6 [2]): 10.2 upbm affinity estimate (log intensity, higher = more binding, comparable within an allelic series)
binding signal (SIX6 [3]): 11.1 upbm affinity estimate (log intensity, higher = more binding, comparable within an allelic series)
binding signal (SIX6 [4]): 9.76 upbm affinity estimate (log intensity, higher = more binding, comparable within an allelic series)
binding signal (SIX6 [5]): 10.6 upbm affinity estimate (log intensity, higher = more binding, comparable within an allelic series)
binding signal (SIX6 [6]): 11 upbm affinity estimate (log intensity, higher = more binding, comparable within an allelic series)
binding signal (SIX6 [7]): 10.3 upbm affinity estimate (log intensity, higher = more binding, comparable within an allelic series)
binding signal (SIX6 [8]): 11.3 upbm affinity estimate (log intensity, higher = more binding, comparable within an allelic series)
binding signal (SIX6 [9]): 11.2 upbm affinity estimate (log intensity, higher = more binding, comparable within an allelic series)
binding signal (SIX6 [10]): 11 upbm affinity estimate (log intensity, higher = more binding, comparable within an allelic series)
binding signal (SIX6 [11]): 10.9 upbm affinity estimate (log intensity, higher = more binding, comparable within an allelic series)
binding signal (SIX6 [12]): 10.9 upbm affinity estimate (log intensity, higher = more binding, comparable within an allelic series)
binding signal (SIX6 [13]): 10.8 upbm affinity estimate (log intensity, higher = more binding, comparable within an allelic series)

AGGTATCA
binding signal (SIX6 [1]): 11.7 upbm affinity estimate (log intensity, higher = more binding, comparable within an allelic series)
binding signal (SIX6 [2]): 10.6 upbm affinity estimate (log intensity, higher = more binding, comparable within an allelic series)
binding signal (SIX6 [3]): 11.8 upbm affinity estimate (log intensity, higher = more binding, comparable within an allelic series)
binding signal (SIX6 [4]): 9.9 upbm affinity estimate (log intensity, higher = more binding, comparable within an allelic series)
binding signal (SIX6 [5]): 11 upbm affinity estimate (log intensity, higher = more binding, comparable within an allelic series)
binding signal (SIX6 [6]): 11.4 upbm affinity estimate (log intensity, higher = more binding, comparable within an allelic series)
binding signal (SIX6 [7]): 10.7 upbm affinity estimate (log intensity, higher = more binding, comparable within an allelic series)
binding signal (SIX6 [8]): 11.8 upbm affinity estimate (log intensity, higher = more binding, comparable within an allelic series)
binding signal (SIX6 [9]): 11.6 upbm affinity estimate (log intensity, higher = more binding, comparable within an allelic series)
binding signal (SIX6 [10]): 11.7 upbm affinity estimate (log intensity, higher = more binding, comparable within an allelic series)
binding signal (SIX6 [11]): 11.5 upbm affinity estimate (log intensity, higher = more binding, comparable within an allelic series)
binding signal (SIX6 [12]): 11.4 upbm affinity estimate (log intensity, higher = more binding, comparable within an allelic series)
binding signal (SIX6 [13]): 11.5 upbm affinity estimate (log intensity, higher = more binding, comparable within an allelic series)
